From PubChem BioAssay (NCATS)
Inconclusive results are not listed. Calls of active or inactive are those of the source. Unless noted, calls come from the whole dose curve; as a rule, active = well fitted curve in the direction sought with a large enough effect; inconclusive = small, poorly fitted or top-dose-only effect, or another doubt; inactive = no such curve, though single readings can be large; an effect the other way counts as inactive or inconclusive.

Columns and labels:
[1] = molecular target: Peptidyl-prolyl cis-trans isomerase NIMA-interacting 1 (Homo sapiens) (UniProt Q13526); test: qHTS Validation Assay to Find Inhibitors of Pin1 (AID 504536; active = well fitted inhibition curve with a large enough effect in the polarisation, with a control signal flat, not every such curve was filed as active; the % refers to the polarisation; note: potency is the fitted concentration of half-maximal effect)
Outline: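 Fluorescence polarization competition: compounds (titration) displace HiFluor-488-labeled Pin1-1b peptide from Pin1 (0.3 uM final) in pH 7.5 HEPES buffer with DTT, 10 min at room temperature; %Activity normalized to no-enzyme wells, curves fitted.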

[2] = molecular target: Phosphoglycerate kinase, glycosomal (Trypanosoma brucei brucei) (UniProt P07378); test: qHTS Validation Assay to Find Inhibitors of Phosphoglycerate Kinase (AID 504547); note: potency is the fitted concentration of half-maximal effect
Outline: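 PGK activity was coupled to GAPDH (100nM final), which generates the unstable substrate 1,3-bisphosphoglycerate in-well. Reactions ran 60 minutes at room temperature in 100mM TEA pH 7.6, 5mM MgCl2, 0.01% Tween-20, then Kinase-Glo Plus luminescence was read.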

[3] = molecular target: phosphoglycerate mutase (Leishmania major) (UniProt Q4Q090); test: qHTS Validation Assay to Find Inhibitors of Phosphoglycerate Mutase (AID 504548); conditions: Potency: inhibition qHTS;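 note: end-point luminescence from Kinase-GloPlus after the PGAM reaction; series mostly up to about 58 µM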
Outline: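 Inhibition of L. major PGAM was assessed by Kinase-GloPlus luminescence following a 45-minute room-temperature reaction with enzyme at 1.25nM final.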

[4] = qHTS for Inhibitors of ATXN expression: Validation (AID 588378); note: nearly all actives have a fitted effect of over 75% in size; note: potency is the fitted concentration of half-maximal effect
Outline: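 Validation of ATXN2 expression inhibitors uses a cell-based luciferase fusion reporter in HEK293 cells, with 24 h compound exposure and paired viability (fluorescence) and reporter (luminescence) end-point reads.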

[5] = molecular target: Ubiquitin carboxyl-terminal hydrolase 1 (Homo sapiens) (UniProt O94782); test: Inhibitors of USP1/UAF1: Pilot qHTS (AID 504865); note: nearly all actives have a fitted effect of over 35% in size; note: potency is the fitted concentration of half-maximal effect
Outline: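 Kinetic fluorescence assay: 1nM USP1/UAF1, 15 min compound preincubation, then 150nM Ub-Rho; 480/540 nm.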

[6] = qHTS for Inhibitors of ATXN expression: Validation of Cytotoxic Assay (AID 588349);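 note: cells exposed to compound for 72 hr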
Outline: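 HEK293, compound dose series, 72 hr / 37 degrees C; viability via CellTiter Glo (intracellular ATP).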

Measured: Potency

Sequence of Phosphoglycerate kinase, glycosomal (Trypanosoma brucei brucei) (P07378 whole entry, looked up): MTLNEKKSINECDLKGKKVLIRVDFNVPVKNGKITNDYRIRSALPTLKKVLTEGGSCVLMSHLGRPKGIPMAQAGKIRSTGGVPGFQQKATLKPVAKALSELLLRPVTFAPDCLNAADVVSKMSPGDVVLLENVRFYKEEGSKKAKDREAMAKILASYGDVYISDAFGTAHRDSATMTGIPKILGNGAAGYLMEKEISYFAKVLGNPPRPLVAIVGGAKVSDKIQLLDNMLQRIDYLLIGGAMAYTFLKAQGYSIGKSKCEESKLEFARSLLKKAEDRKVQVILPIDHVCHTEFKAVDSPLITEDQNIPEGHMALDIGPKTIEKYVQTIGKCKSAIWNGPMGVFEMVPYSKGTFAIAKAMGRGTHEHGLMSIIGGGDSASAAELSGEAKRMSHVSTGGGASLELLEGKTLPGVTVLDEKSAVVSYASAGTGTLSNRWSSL
Sequence of phosphoglycerate mutase (Leishmania major) (Q4Q090 1-553): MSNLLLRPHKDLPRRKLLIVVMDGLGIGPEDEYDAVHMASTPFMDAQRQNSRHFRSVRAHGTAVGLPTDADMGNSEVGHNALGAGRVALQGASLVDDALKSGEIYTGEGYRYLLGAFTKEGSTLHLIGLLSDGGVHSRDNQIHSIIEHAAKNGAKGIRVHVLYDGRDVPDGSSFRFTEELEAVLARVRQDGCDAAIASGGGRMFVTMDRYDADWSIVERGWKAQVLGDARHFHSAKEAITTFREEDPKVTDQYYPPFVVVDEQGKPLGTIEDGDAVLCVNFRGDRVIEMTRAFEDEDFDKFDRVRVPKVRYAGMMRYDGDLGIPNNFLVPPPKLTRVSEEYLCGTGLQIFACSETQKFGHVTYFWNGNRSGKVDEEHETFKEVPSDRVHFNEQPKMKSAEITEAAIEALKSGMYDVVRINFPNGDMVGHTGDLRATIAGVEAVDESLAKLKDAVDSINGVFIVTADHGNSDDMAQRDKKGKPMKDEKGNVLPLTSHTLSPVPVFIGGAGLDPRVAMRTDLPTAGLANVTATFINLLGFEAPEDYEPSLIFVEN
Sequence of Peptidyl-prolyl cis-trans isomerase NIMA-interacting 1 (Homo sapiens) (Q13526 whole entry, looked up): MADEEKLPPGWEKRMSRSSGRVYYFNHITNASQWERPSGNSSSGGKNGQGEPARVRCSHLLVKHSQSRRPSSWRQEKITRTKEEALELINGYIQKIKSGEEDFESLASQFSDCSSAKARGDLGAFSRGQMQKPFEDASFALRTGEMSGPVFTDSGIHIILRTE
Sequence of Ubiquitin carboxyl-terminal hydrolase 1 (Homo sapiens) (O94782 whole entry, looked up): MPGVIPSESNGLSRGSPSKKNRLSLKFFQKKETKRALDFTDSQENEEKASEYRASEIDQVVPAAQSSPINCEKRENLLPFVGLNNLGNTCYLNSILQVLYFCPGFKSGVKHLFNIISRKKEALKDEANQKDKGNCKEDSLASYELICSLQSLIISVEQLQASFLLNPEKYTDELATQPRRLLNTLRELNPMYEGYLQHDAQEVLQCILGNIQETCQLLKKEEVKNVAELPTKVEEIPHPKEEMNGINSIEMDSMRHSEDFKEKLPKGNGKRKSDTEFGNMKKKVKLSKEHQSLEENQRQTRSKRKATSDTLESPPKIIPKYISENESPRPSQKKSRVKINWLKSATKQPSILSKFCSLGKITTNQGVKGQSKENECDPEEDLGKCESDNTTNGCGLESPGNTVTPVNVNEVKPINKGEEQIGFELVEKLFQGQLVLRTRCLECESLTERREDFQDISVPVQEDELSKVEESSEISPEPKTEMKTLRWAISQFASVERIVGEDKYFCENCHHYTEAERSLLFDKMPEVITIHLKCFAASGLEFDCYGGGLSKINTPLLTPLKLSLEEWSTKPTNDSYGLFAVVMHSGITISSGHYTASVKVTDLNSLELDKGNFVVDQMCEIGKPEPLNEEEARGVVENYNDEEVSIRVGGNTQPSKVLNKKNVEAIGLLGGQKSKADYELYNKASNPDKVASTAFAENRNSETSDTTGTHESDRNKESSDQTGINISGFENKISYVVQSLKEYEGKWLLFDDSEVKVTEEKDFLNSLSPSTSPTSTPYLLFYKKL

O=[N+]([O-])c1ccc2c(c1)S(=O)(=O)C=C2
inactive: [1] | [2] | [3]
active: [4] 6.31 µM

O=[N+]([O-])c1ccc(CSc2ncnc3c2ncn3[C@@H]2O[C@H](CO)[C@@H](O)[C@H]2O)cc1
not listed: [3]
inactive: all other assays above

C#C[C@]1(O)CC[C@H]2[C@@H]3CCC4=Cc5oncc5CC4(C)[C@H]3CCC21C (some centres undefined)
not listed: [5]
inactive: all other assays above

N#C/C(=C\c1ccc(O)c(O)c1)C(=O)c1ccc(O)c(O)c1
inactive: [5] | [6]
active: [1] 1.69 µM | [2] 0.757 µM

Nc1ncnc2c1ncn2[C@@H]1O[C@H](COP(=O)(O)OP(=O)(O)OP(=O)(O)OP(=O)(O)OC[C@@H]2O[C@H](n3cnc4c(N)ncnc43)[C@@H](O)[C@H]2O)[C@@H](O)[C@H]1O
not listed: [3]
inactive: all other assays above

O=C(/C=C/c1ccc(O)c(O)c1)OCCc1ccccc1
inactive: [1] | [2] | [3] | [4]

NCC1OC(O[C@H]2[C@H](O)[C@@H](OC3C(O)C(N)CC(N)C3OC3OC(CO)C(O)C(O)C3N)O[C@@H]2CO)C(N)C(O)C1O (some centres undefined)
not listed: [5]
inactive: all other assays above

Cc1cc2c(cc1Cl)N(C(=O)Nc1ccc(Oc3cccnc3C)nc1)CC2
inactive: [1] | [2]
active: [5] 44.7 µM | [4] 17.8 µM

N#C/C(=C\c1ccc(-c2cc(Cl)ccc2Cl)o1)C(=O)Nc1cccc2ncccc12
active: [5] 15.8 µM
inactive: [2] | [3]

CCOC(=O)N1CCN(/[N+]([O-])=N/Oc2ccc([N+](=O)[O-])cc2[N+](=O)[O-])CC1
inactive: [1] | [2] | [4]

CCc1c(C(=O)NCCc2ccc(N3CCCCC3)cc2)[nH]c2ccc(Cl)cc12
inactive: [1] | [2] | [5] | [6]

N#C/C(=C\c1ccc(O)c(O)c1)C(=O)NCCCc1ccccc1
inactive: [2] | [3]

Cc1ccc(S(=O)(=O)/C=C/C#N)cc1
active: [4] 10 µM
not listed: [6]
inactive: all other assays above

Nc1ncnc2c1c(I)cn2[C@@H]1C[C@H](N)[C@@H](O)[C@H]1O
active: [4] 10 µM
not listed: [6]
inactive: all other assays above

CO/S(=N\S(=O)(=O)c1ccc(Cl)cc1)c1ccc([N+](=O)[O-])cc1 (centres undefined)
inactive: [1] | [2] | [6]
active: [5] 31.6 µM

O=C(/C=C/c1ccc(O)cc1)c1ccc(O)cc1O
inactive: [1] | [2] | [4]
active: [5] 79.4 µM

CN(C)CCCO[C@@H]1[C@H]2OC(C)(C)O[C@H]2O[C@@H]1[C@H](O)CO
inactive: [1] | [2] | [5] | [6]

Nc1nc(SCc2ccc([N+](=O)[O-])cc2)c2ncn([C@@H]3O[C@H](CO)[C@@H](O)[C@H]3O)c2n1
not listed: [3]
inactive: all other assays above

NC(=S)c1ccc[n+]([C@@H]2O[C@@H](COP(=O)([O-])OP(=O)(O)OC[C@H]3O[C@@H](n4cnc5c(N)ncnc54)[C@H](OP(=O)(O)O)[C@@H]3O)C(O)C2O)c1 (some centres undefined)
active: [1] 19 µM
not listed: [3]
inactive: all other assays above

COc1cc(OC)c(/C=C2/C(=O)Nc3ccccc32)c(OC)c1
inactive: [1] | [2] | [5]

NC(N)=NC(=O)c1nc(Cl)c(N2CCCCCC2)nc1N
not listed: [6]
inactive: all other assays above

CCOC(=O)C1=C(C)NC(C)=C(C(=O)OCC)C1c1c(F)c(F)c(F)c(F)c1F
inactive: [1] | [2] | [3] | [6]

CC(C)NC[C@@H](O)c1ccc(O)c(O)c1
inactive: [2] | [3] | [5]

COc1ccccc1N1CCN(CCN(C(=O)c2ccc(I)cc2)c2ccccn2)CC1
not listed: [6]
inactive: all other assays above

OC[C@H]1O[C@@H](n2cnc3c(Nc4ccccc4)ncnc32)[C@H](O)[C@@H]1O
inactive: [1] | [2] | [5] | [6]

O=C1/C(=C/c2ccsc2)CC/C1=C\c1cccs1
not listed: [3]
inactive: all other assays above

COc1cc(SC)ccc1C(=O)N1CCC(Cc2ccccc2)CC1
inactive: [1] | [2] | [3] | [6]

CN1C2CC(OC(=O)[C@H](CO)c3ccccc3)CC1C1OC12 (some centres undefined)
inactive: [1] | [2] | [6]

Oc1cc2c(cc1O)CN(C(=S)NCCc1ccc(Cl)cc1)CCC2
not listed: [5]
inactive: all other assays above

CCCCCCCCCCCCCCCC(=O)NCC(COP(=O)([O-])OCC[N+](C)(C)C)OCC (centres undefined)
inactive: [1] | [2]
active: [5] 79.4 µM

CCC1C(=O)OCC1Cc1cncn1C (centres undefined)
inactive: [1] | [2] | [3] | [4]

O=C1NC(=O)/C(=C/c2ccc3nccnc3c2)S1
inactive: [1] | [2] | [3] | [6]

COC1=C(OC)C(=O)c2ccccc2C1=O
active: [5] 17.8 µM
inactive: [2] | [3]

CC1OC1P(=O)(O)O (centres undefined)
not listed: [5]
inactive: all other assays above

O=P(O)(O)C(Cl)(Cl)P(=O)(O)O
inactive: [2] | [3] | [6]
active: [1] 26.9 µM
